In the library only some 7.3% were active in any assay of this set; here they are far more common.
Luc counter: counter-screen: inhibitors of Kinase-Glo firefly luciferase; Q27757; Kinase-Glo luciferase, ATP luminescence, 8 min; Potency, µM (top dose mostly 38.3 µM), actives largely listed as inhibitors; 0.28% of 200,000 active; also: nearly all actives have a fitted effect of over 60% in size
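Substrate mix (final 50 mM imidazole pH 7.2, 50 mM KCl, 7 mM MgCl2, 10 uM ATP, 0.01% Tween 20, 0.05% BSA) plus pin-tool compound, then Kinase-Glo detection mix; 8 min ambient, luminescence read.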
NPC1 prom act: NPC1 promoter activation; Huh7 NPC1 promoter luciferase reporter, 24 h; Potency, µM (top dose mostly 9.22 µM), usual class: activators; 2.4% of 320,000 active; also: nearly all actives have a fitted effect of over 60% in size
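Luminescence from an NPC1 promoter-driven luciferase reporter in stably transfected Huh7 cells was measured after 24 h compound treatment at 37 °C, followed by 10 min ambient incubation with luciferase detection reagent.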
Rab9 prom act: activators of Rab9 promoter. Huh7 Rab9 promoter-luciferase reporter, luminescence, 24 h. Potency, µM (series often up to 9.22 µM), actives largely listed as activators. 2.8% of 320,000 active; also: nearly all actives have a fitted effect of over 60% in size
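Luciferase signal after 10 min detection reagent at ambient indicates Rab9 promoter upregulation; stably transfected Huh7 cells were treated 24 h with compound in DMSO at 37 °C, 5% CO2.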
SMN2 splice enh: increases expression of the SMN2 splice variant | AID 1458 | Potency, µM (top dose mostly 46.1 µM), usual class: activators | HEK293 SMN2-luciferase splicing reporter, luminescence, 30-36 h | 2.8% of 210,000 active; also: nearly all actives have a fitted effect of over 55% in size
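HEK293 cells carry an SMN2 minigene-luciferase reporter in which exon 7 inclusion puts luciferase in frame. Cells were seeded at 2000 cells/well, attached for 10-12 hours, then exposed to compounds for 30-36 hours at 37C before ONE-Glo luminescence.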
FLuc modulator: counter-screen for miR-21 project: firefly luciferase inhibitors or activators; P08659; purified FLuc, Km substrates, luminescence inhibition; Potency, µM (series often up to 57.5 µM), actives largely listed as inhibitors; 6.9% of 360,000 active; also: nearly all actives have a fitted effect of over 55% in size
Target sequence (P08659 whole entry, looked up): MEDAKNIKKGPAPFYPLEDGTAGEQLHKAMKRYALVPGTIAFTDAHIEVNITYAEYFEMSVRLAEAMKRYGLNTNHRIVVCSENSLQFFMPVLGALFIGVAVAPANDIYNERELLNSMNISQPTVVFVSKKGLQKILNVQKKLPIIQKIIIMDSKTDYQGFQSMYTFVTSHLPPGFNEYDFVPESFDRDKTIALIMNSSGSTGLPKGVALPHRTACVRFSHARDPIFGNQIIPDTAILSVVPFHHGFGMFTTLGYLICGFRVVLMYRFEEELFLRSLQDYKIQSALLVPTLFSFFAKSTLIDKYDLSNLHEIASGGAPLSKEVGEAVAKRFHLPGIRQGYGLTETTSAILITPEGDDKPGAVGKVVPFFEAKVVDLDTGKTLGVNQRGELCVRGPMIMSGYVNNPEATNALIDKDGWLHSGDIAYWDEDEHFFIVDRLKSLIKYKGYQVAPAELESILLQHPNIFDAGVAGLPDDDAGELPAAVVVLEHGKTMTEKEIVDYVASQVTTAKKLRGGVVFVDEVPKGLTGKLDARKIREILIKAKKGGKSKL
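Biochemical qHTS of compounds, final roughly 60 µM downward over six points, against 10 nM purified firefly luciferase using Km concentrations of substrates (10 uM D-luciferin, 10 uM ATP) in Tris acetate pH 7.5 buffer; luminescence output.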
Large screens that a line does not name were inactive. Calls follow the shape of the dose curve; as a rule, active = well fitted curve in the direction sought with a large enough effect; inconclusive = small, poorly fitted or top-dose-only effect, or another doubt; inactive = no such curve, though single readings can be large; an effect the other way counts as inactive or inconclusive.

CC(C)(C)C(=O)Oc1ccc2cc(-c3ccc4ccccc4n3)c(=O)oc2c1	NPC1 prom act inconclusive, Rab9 prom act inconclusive, SMN2 splice enh 14µM
Cc1ccc(NC(=O)C(NS(=O)(=O)c2ccc3c(c2)CCC(=O)N3)c2ccccc2)cc1C (centres undefined)	FLuc modulator inconclusive (no result: Luc counter, NPC1 prom act, Rab9 prom act)
COc1ccc(NC(=O)c2ccccc2C)cc1	NPC1 prom act 1.41µM, Rab9 prom act 3.16µM, FLuc modulator 9.53µM (no result: Luc counter, SMN2 splice enh)
CSc1nsc(/C=C/Nc2ccc(O)cc2C)c1C#N	FLuc modulator 12µM
CCCc1ccc(-c2csc(NC(=O)C3=COCCO3)n2)cc1	NPC1 prom act 1.12µM, Rab9 prom act 1.26µM (no result: Luc counter, SMN2 splice enh, FLuc modulator)
O=C(N/N=C/c1cccc(OCc2ccccc2)c1)c1cccs1	FLuc modulator 13µM
CC(C)(C)C(=O)/C=C(\N)c1ccccn1	none
CCc1ccc(OCC(=O)NNC(=S)NC(=O)C2CC2)c(Br)c1	FLuc modulator 9.5µM (no result: Luc counter, SMN2 splice enh)
Cc1ccc(-n2ncc3c(N4CCN(c5ccccc5)CC4)ncnc32)cc1C	none (no result: Luc counter, NPC1 prom act, Rab9 prom act, SMN2 splice enh)
CCOC(=O)c1ccc(NC(=O)N2CCOCC2)cc1	Rab9 prom act inconclusive, SMN2 splice enh inconclusive, FLuc modulator inconclusive
C[C@H](N)CCP(=O)(O)O	none (no result: Luc counter, NPC1 prom act, Rab9 prom act, FLuc modulator)
COc1cc(OC)cc(-c2sc3ccccc3c(=O)c2I)c1	none (no result: NPC1 prom act, Rab9 prom act, SMN2 splice enh, FLuc modulator)
Cc1ccc(NCc2ccccc2-c2nnc(-c3ccccc3Cl)o2)c(C)c1	FLuc modulator inconclusive (no result: Luc counter, NPC1 prom act, Rab9 prom act)
O=C(c1cccc([N+](=O)[O-])c1)c1ccc2c(c1)OCCOCCOCCOCCO2	none (no result: Luc counter, SMN2 splice enh)
Cc1nc(-c2ccc(Cl)cc2)sc1C1(C)CC(c2cccnc2)=NO1 (centres undefined)	NPC1 prom act inconclusive, Rab9 prom act inconclusive, FLuc modulator 17µM (no result: Luc counter, SMN2 splice enh)
Cc1ccc(S(=O)(=O)c2cnc(SCC(=O)Nc3ccc4c(c3)OCCO4)[nH]c2=O)cc1	FLuc modulator 11µM (no result: Luc counter, NPC1 prom act, Rab9 prom act)
O=C(c1ccc(CSc2nc3ccncc3[nH]2)cc1)N1CCCCCC1	NPC1 prom act inconclusive, Rab9 prom act inconclusive, FLuc modulator 15µM (no result: Luc counter, SMN2 splice enh)
O=c1c2ccccc2c(-c2ccccc2)nn1Cc1c(Cl)cccc1Cl	none
COc1ccc(-c2cc3nc(C)cc(N)n3n2)cc1	Luc counter 7.9µM, NPC1 prom act 0.11µM, Rab9 prom act 0.35µM, SMN2 splice enh 1.1µM, FLuc modulator 0.38µM
COc1ccc2cc(CCNC(=O)c3cccs3)c(=O)[nH]c2c1	NPC1 prom act 2.82µM, Rab9 prom act 2µM, SMN2 splice enh 6.31µM, FLuc modulator 10.7µM
COc1ccc(OCC(=O)Nc2ccc(NC(=O)c3ccco3)cc2)cc1	SMN2 splice enh 28µM
O=C(c1ccc(CSc2nc3ccncc3n2Cc2ccccc2)cc1)N1CCCCCC1	FLuc modulator 17µM (no result: Luc counter, NPC1 prom act, Rab9 prom act)
CC(C)(C)C1CCc2c(C(=O)NNC(=O)/C=C/C(=O)O)csc2C1 (centres undefined)	FLuc modulator 23.9µM
Cc1sc2nc(-c3ccccc3)oc(=O)c2c1C	FLuc modulator 5.4µM (no result: Luc counter, SMN2 splice enh)
O=C(/C=C/c1ccccc1)/C=C/c1ccccc1	FLuc modulator 3.38µM
Cc1ccc(C)c(N2CCN(C(=O)Cn3cnc4nc5c(cc4c3=O)CCCC5)CC2)c1	none (no result: Luc counter, NPC1 prom act, Rab9 prom act, SMN2 splice enh)
Nc1ncnc2c1cnn2-c1ccccc1	FLuc modulator inconclusive
C/C(=N\NC(=O)C(N)=O)c1ccc(NC(=O)c2cccs2)cc1	Rab9 prom act inconclusive, SMN2 splice enh inconclusive, FLuc modulator inconclusive
CC(C)c1ccc(NC(=O)C(Cc2ccccc2)NS(=O)(=O)c2ccc3c(c2)oc(=O)n3C)cc1 (centres undefined)	none (no result: Luc counter, NPC1 prom act, Rab9 prom act)
CCn1c(CN2CCOCC2)nc2cc(NC(=O)c3cccc([N+](=O)[O-])c3)ccc21	none (no result: Luc counter, NPC1 prom act, Rab9 prom act, SMN2 splice enh)
CN1CCN(c2ncnc3c2cnn3-c2cccc(Cl)c2)CC1	FLuc modulator 13µM (no result: Luc counter, NPC1 prom act, Rab9 prom act, SMN2 splice enh)
O=c1cc(-c2ccccc2)nc2nc(-c3ccco3)[nH]n12	SMN2 splice enh inconclusive, FLuc modulator 3.38µM
COc1cc(NC(=S)NC(=O)c2cccs2)ccc1NC(=O)C(C)C	FLuc modulator inconclusive
COc1ccc(OC)c(C(=O)Cn2nnc(-c3ccc(N4CCOCC4)cc3)n2)c1	FLuc modulator 9.5µM (no result: Luc counter, SMN2 splice enh)
Cc1ccc(-c2nc3sc4c(c3c(=O)n2N)CC(C)(C)OC4)cc1	none

Assay outcomes: PubChem, National Center for Advancing Translational Sciences (NCATS)
